From PubChem BioAssay (EPA / NIEHS) come the findings set out here.

Usually AC50 stands for the midpoint of the concentration-response curve, whichever way the signal moves.

Read-out in assay [1]: Decorin, DCN (gene 1634)
The assay can be described thus: BSK_MyoF_Decorin: BioMAP Diversity Plus: MyoF Assay for Decorin Biomarker Activity (AID 2284265). The settings on record: primary human lung fibroblasts. A digest of the protocol:
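Human lung fibroblast cultures were dosed for 24 h, and decorin was then measured by ELISA. Parallel cultures were stained with sulforhodamine B for total protein as a cytotoxicity check. Gain of signal was fitted relative to DMSO.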

Read-out in assay [2]: KRT18 (gene 3875)
The assay can be described thus: BSK_BF4T_Keratin818: BioMAP Diversity Plus: BF4T Assay for Keratin 818 Biomarker Activity (AID 2284266). As to conditions: primary human bronchial epithelial cells with fibroblasts. A digest of the protocol: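 Keratin 8/18 levels quantified by ELISA after 24 h chemical treatment of bronchial epithelial cell/dermal fibroblast co-cultures, fitted in positive direction relative to DMSO. Parallel SRB staining tracks overt cytotoxicity.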

The nature of assay [3]: BSK_MyoF_SRB: Viability Assessment in the BioMAP Diversity Plus: MyoF Assay (AID 2284267).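 Note: total protein by SRB absorbance in parallel cultures as cytotoxicity measure; cells assessed 24 h after compound addition.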 As to conditions: primary human lung fibroblasts. A digest of the protocol: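 In this viability endpoint, fibroblasts from human lung are treated for 24 h, TCA-fixed, SRB-stained (0.1%) and read at 560 nm. Gain of signal relative to DMSO defines activity.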
Read-out in assay [4]: Matrix Metallopeptidase 1 (MMP1), MMP1 (gene 4312)
The assay can be described thus: BSK_MyoF_MMP1: BioMAP Diversity Plus: MyoF Assay for Matrix Metallopeptidase 1 (MMP1) Biomarker Activity (AID 2284268). The settings on record: primary human lung fibroblasts. A digest of the protocol: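 Human lung fibroblast primary cells; MMP1 measured by ELISA 24 h after dosing, fitted in the positive direction relative to DMSO. Parallel SRB staining (0.1%, after 10% TCA fixation, 560 nm) assesses overt cytotoxicity.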

Read-out in assay [5]: TIMP metallopeptidase inhibitor 1 (TIMP1), TIMP1 (gene 7076)
The assay can be described thus: BSK_MyoF_TIMP1: BioMAP Diversity Plus: MyoF Assay for TIMP metallopeptidase inhibitor 1 (TIMP1) Biomarker Activity (AID 2284269). The settings on record: primary human lung fibroblasts. The gist of the method: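 Fibroblasts from human lung are dosed with chemical, cultured 24 h, and assayed for TIMP-1 by ELISA. Increases over the DMSO baseline are scored, with SRB total-protein staining run in parallel for cytotoxicity.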

Read-out in assay [6]: Matrix Metallopeptidase 3 (MMP3), MMP3 (gene 4314)
The assay can be described thus: BSK_BF4T_MMP3: BioMAP Diversity Plus: BF4T Assay for Matrix Metallopeptidase 3 (MMP3) Biomarker Activity (AID 2284271). The settings on record: primary human bronchial epithelial cells with fibroblasts. The gist of the method: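 MMP-3 level read by ELISA after 24 h chemical exposure of bronchial epithelial cell/dermal fibroblast co-cultures, fitted upward relative to DMSO. Parallel cultures stained with 0.1% SRB after TCA fixation gauge overt cytotoxicity.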

Read-out in assay [7]: Tissue plasminogen activator (tPA), PLAT (gene 5327)
The assay can be described thus: BSK_BF4T_tPA: BioMAP Diversity Plus: BF4T Assay for Tissue plasminogen activator (tPA) Biomarker Activity (AID 2284272). As to conditions: primary human bronchial epithelial cells with fibroblasts. A digest of the protocol:
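tPA level quantified by ELISA at 24 h post-treatment in bronchial epithelial/dermal fibroblast co-cultures, gain of signal scored against DMSO baseline. Parallel cultures stained with 0.1% SRB (560 nm) to flag overt cytotoxicity.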

Read-out in assay [8]: Matrix Metallopeptidase 9 (MMP9), MMP9 (gene 4318)
The assay can be described thus: BSK_BF4T_MMP9: BioMAP Diversity Plus: BF4T Assay for Matrix Metallopeptidase 9 (MMP9) Biomarker Activity (AID 2284276). The settings on record: primary human bronchial epithelial cells with fibroblasts. A digest of the protocol:
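MMP-9 levels were measured by ELISA after 24 h exposure of bronchial epithelial cell/dermal fibroblast co-cultures, with DMSO as baseline. Parallel cultures were stained with 0.1% SRB after TCA fixation, read at 560 nm, to flag overt cytotoxicity.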

Read-out in assay [9]: Interleukin-8 (IL8), CXCL8 (gene 3576)
The assay can be described thus: BSK_IMphg_IL8: BioMAP Diversity Plus: IMphg Assay for Interleukin-8 (IL8) Biomarker Activity (AID 2284277). The settings on record: primary human endothelial cells with macrophages. A digest of the protocol: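 IL-8 levels were measured by ELISA 24 h after dosing in primary human venular endothelial cell–macrophage cultures, referenced to DMSO; parallel SRB staining monitored overt cytotoxicity.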

Read-out in assay [10]: Intercellular Adhesion Molecule 1 (ICAM1), ICAM1 (gene 3383)
The assay can be described thus: BSK_BE3C_ICAM1: BioMAP Diversity Plus: BE3C Assay for Intercellular Adhesion Molecule 1 (ICAM1) Biomarker Activity (AID 2284278).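 For outcome: cell-surface ICAM-1 protein level quantified by ELISA.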 As to conditions: primary human bronchial epithelial cells. A digest of the protocol: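 hu bronchial epithelial primary cells, 24 h cpd exposure, ICAM-1 ELISA; gain-of-signal fit vs DMSO baseline.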

Read-out in assay [11]: Interleukin-8 (IL8), CXCL8 (gene 3576)
The assay can be described thus: BSK_BE3C_IL8: BioMAP Diversity Plus: BE3C Assay for Interleukin-8 (IL8) Biomarker Activity (AID 2284280). As to conditions: primary human bronchial epithelial cells. A digest of the protocol:
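Primary human bronchial epithelial cells (BE3C system) were exposed to test chemical for 24 h, and IL-8 levels were then measured by ELISA. Activity was fitted in the positive (gain-of-signal) direction against a DMSO negative-control baseline.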

Read-out in assay [12]: Epidermal growth factor receptor (EGFR), EGFR (gene 1956)
The assay can be described thus: BSK_BE3C_EGFR: BioMAP Diversity Plus: BE3C Assay for Epidermal growth factor receptor (EGFR) Biomarker Activity (AID 2284281). As to conditions: primary human bronchial epithelial cells. The gist of the method:
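Human primary bronchial epithelial cells were exposed to compound for 24 h, and cell-surface EGFR was then quantified by ELISA. Activity was fitted in the positive direction against the DMSO vehicle baseline.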

Read-out in assay [13]: KRT18 (gene 3875)
The assay can be described thus: BSK_BE3C_Keratin818: BioMAP Diversity Plus: BE3C Assay for Keratin 818 Biomarker Activity (AID 2284282). As to conditions: primary human bronchial epithelial cells. A digest of the protocol: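 In this multiplexed primary-cell system, bronchial epithelial cells were dosed and harvested at 24 h. Keratin 8/18 was determined by ELISA and analysed for increases over DMSO controls.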

Read-out in assay [14]: Matrix Metallopeptidase 9 (MMP9), MMP9 (gene 4318)
The assay can be described thus: BSK_BE3C_MMP9: BioMAP Diversity Plus: BE3C Assay for Matrix Metallopeptidase 9 (MMP9) Biomarker Activity (AID 2284283). The settings on record: primary human bronchial epithelial cells. The gist of the method: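 Human primary bronchial epithelial cells exposed 24 h to compound. MMP9 quantified by ELISA. SRB total-protein staining of parallel cultures assesses cytotoxicity. Positive-direction fit relative to DMSO.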

Read-out in assay [15]: Plasminogen activator inhibitor-1 (PAI1), SERPINE1 (gene 5054)
The assay can be described thus: BSK_CASM3C_PAI1: BioMAP Diversity Plus: CASM3C Assay for Plasminogen activator inhibitor-1 (PAI1) Biomarker Activity (AID 2284284). The settings on record: primary human coronary artery smooth muscle cells.

Read-out in assay [16]: Matrix Metallopeptidase 1 (MMP1), MMP1 (gene 4312)
The assay can be described thus: BSK_BF4T_MMP1: BioMAP Diversity Plus: BF4T Assay for Matrix Metallopeptidase 1 (MMP1) Biomarker Activity (AID 2284270). The settings on record: primary human bronchial epithelial cells with fibroblasts. The gist of the method: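 MMP-1 quantified by ELISA in primary human bronchial epithelial/dermal fibroblast co-cultures, 24 hours post-dosing, with DMSO as baseline; parallel sulforhodamine B staining (560 nm) tracks overt cytotoxicity.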

Assay [17] is described as follows: BSK_BF4T_SRB: Viability Assessment in the BioMAP Diversity Plus: BF4T Assay (AID 2284274). As to conditions: primary human bronchial epithelial cells with fibroblasts. A digest of the protocol: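 Cytotoxicity measured as total protein: cells fixed with 10% TCA, stained with 0.1% SRB, read at 560 nm. Bronchial epithelial/dermal fibroblast co-culture, 24 h after dosing, with positive-direction fitting relative to DMSO.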

Read-out in assay [18]: urokinase Plasminogen Activator (uPA), PLAU (gene 5328)
The assay can be described thus: BSK_BF4T_uPA: BioMAP Diversity Plus: BF4T Assay for urokinase Plasminogen Activator (uPA) Biomarker Activity (AID 2284275). The settings on record: primary human bronchial epithelial cells with fibroblasts. A digest of the protocol: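 uPA levels measured by ELISA at 24 hours in BF4T cultures (bronchial epithelial cells plus dermal fibroblasts) and compared with DMSO; cytotoxicity tracked in parallel cultures by sulforhodamine B staining.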

Read-out in assay [19]: Plasminogen Activator Inhibitor-1 (PAI1), SERPINE1 (gene 5054)
The assay can be described thus: BSK_BF4T_PAI1: BioMAP Diversity Plus: BF4T Assay for Plasminogen Activator Inhibitor-1 (PAI1) Biomarker Activity (AID 2284273). The settings on record: primary human bronchial epithelial cells with fibroblasts. The gist of the method:
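PAI-1 levels quantified by ELISA 24 h post-dosing in bronchial epithelial cell plus dermal fibroblast cultures. Signal gain referenced to DMSO baseline. Sulforhodamine B total-protein staining of parallel wells checked cytotoxicity.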

“And” between values parts separate entries of the source, which are not always exact repeats. Identical values can stand only once. More than one record can exist for a structure, and the calls need not agree. The source made the active and inactive calls. Rule for the calls: active = hit-call score of the fitted dose curve at least 0.9, where 1 is the maximum; inactive = score below 0.9.

For `FC(F)(I)C(F)(F)C(F)(F)C(F)(F)I`, the concentration at half-maximal activity (AC50) in [1] was 45.8 µM (active) and 45.9 µM (active) and 54.5 µM (active); in [2], 46.6 µM (active) and 47.8 µM (active) and 47.4 µM (active); in assay [3], 46.5 µM (active) and 53 µM (active) and 53.4 µM (active); in assay [4], 52 µM (active) and 48.5 µM (active); in assay [5], 56 µM (active) and 47.7 µM (active) and 46.9 µM (active); in [6], 49.7 µM (active) and 50.4 µM (active) and 51.2 µM (active). Moreover, the concentration at half-maximal activity (AC50) was 39.8 µM (active) and 46.2 µM (active) and 48.8 µM (active) in assay [7]; 54.1 µM (active) and 47 µM (active) and 46.8 µM (active) in assay [8]; 1.19 µM (active) in [9]; 44.1 µM (active) and 41.4 µM (active) and 55.3 µM (active) in assay [10]; 47.4 µM (active) and 46 µM (active) in [11]; 45.3 µM (active) and 47.3 µM (active) and 46.8 µM (active) in assay [12]. Moreover, the AC50 was 47 µM (active) and 47.5 µM (active) and 43.1 µM (active) in assay [13]; 56.5 µM (active) and 55.2 µM (active) in assay [14]; 45.7 µM (active) and 49.4 µM (active) in [15]. Further, the result in assay [4], in assay [9], in assay [11], in assay [14] and in [15] was inactive.

Turning to `OCCCC(F)(F)C(F)(F)C(F)(F)F`, the outcome in assay [1], in assay [2], in assay [3], in [4], in assay [5] and in [16] was inactive. For the same compound, the result in [6], in [7], in assay [17], in assay [8], in assay [10] and in assay [11] was inactive. Further, the outcome in assay [12], in assay [13], in assay [14] and in assay [15] was inactive.

Take `CCO[Si](CCC(F)(F)C(F)(F)C(F)(F)C(F)(F)C(F)(F)C(F)(F)F)(OCC)OCC`: the result in [1], in assay [2], in assay [3], in [4], in [5] and in assay [6] was inactive. Besides, the result in assay [7], in assay [17], in assay [8], in assay [10], in assay [11] and in assay [12] was inactive. Moreover, the outcome in [13], in assay [14] and in assay [15] was inactive.

For the compound `O=S(=O)(O)C(F)(F)C(F)(F)C(F)(F)C(F)(F)C(F)(F)C(F)(F)C(F)(F)F`, the result in [1], in [2], in [3], in assay [4], in assay [5] and in assay [6] was inactive. The outcome in [7], in assay [18], in assay [8], in assay [10], in [11] and in assay [12] was inactive. Further, the result in assay [13], in assay [14] and in [15] was inactive. In assay [6], the AC50 was 15.6 µM (active).

On to `FC(F)(F)C(F)(F)C(F)(F)C(F)(F)CCI`, for which the outcome in [1], in assay [2], in assay [3], in [4], in assay [5] and in [6] was inactive. For the same compound, the result in assay [7], in assay [19], in assay [8], in [10], in [11] and in assay [12] was inactive. Further, the outcome in assay [13], in assay [14] and in assay [15] was inactive. Moreover, the half-maximal activity concentration (AC50) in [6] is 8.85 µM (active).
